# Tg IFNy HTS = T. gondii growth inhibition with IFN-gamma, primary screen, cell-based; Toxoplasma gondii growth in IFN-gamma-treated host cells; hits give low values; activity change, negative = inhibition, % (no concentration beside the values); actives 3.8% (n = 69,000); AID 1259416, 2018; in the data active = activity change below about -70%, passing the limit was not always enough;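 also: host cells are HeLa cells infected with Toxoplasma gondii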
# * hit, by the source's call; i = inactive; ! = a repeat was not active. Shown is part of a subset that was picked to be rich in hits.
SMILES,Tg IFNy HTS
Cc1ccc(NC(=O)NC(=O)c2c(C)noc2-c2snnc2C)cc1,-107*
O=C(c1cncc(-c2ccnc3[nH]ccc23)n1)N1CCCCC1,-33
CC(c1ccncn1)N(C)C(=O)c1ccc(NC(=O)C2CCC2)cc1 (stereo not drawn),-44
CC(=O)N1CC[C@@H]2[C@H]1c1cc(-c3ccccc3)ccc1N[C@@H]2CO,41
C[C@H]1CN([C@@H](C)CO)C(=O)CCCn2nncc2CO[C@@H]1CN(C)C(=O)c1ccc(N2CCN(C)CC2)cc1,177
CCc1ncc(CN2CCC(Cc3cc(NCc4ccccc4F)nc(C)n3)CC2)cn1,-43
COc1cccc(CC(=O)Nc2ccc(-c3nc(Cn4nc(C)cc4C)c(C)o3)cc2)c1,-85*
CCCN(CC)C(=O)c1ncn2c1CN(CC(=O)N(C)C)S(=O)(=O)c1ccccc1-2,132
CCc1nc(C)c(C(=O)N(C)Cc2ccc3nsnc3c2)o1,-3
CC(=O)c1csc(CS(=O)(=O)c2ccc(Cl)cc2)n1,-63
O=C(Nc1ccccc1)N1CCCC2(CCCN2Cc2ccccc2Cl)C1 (stereo not drawn),4
CC(c1ccccc1)n1c(SCC(=O)O)nnc1C1CCOCC1 (stereo not drawn),8
COc1ccc(Nc2nc(-c3nnc(-c4ccc(F)cc4)o3)nc3ccccc23)cc1,16
O=C(O)CN1C[C@H]2c3ccccc3C(OCC3CC3)[C@@H]2C1 (stereo partly drawn),-53
O=C(c1ccco1)N1CCN(CC(=O)N2c3ccccc3Sc3ccccc32)CC1,115
Cc1ccc(NC(=O)CC(=O)NCCN2CCCC2)cc1Cl,0
COc1ccc(CNC(=O)c2nc(-c3ccc(C)cc3)n3c2CCCCC3)cc1,-70
Cc1c(C)c(C)c(S(=O)(=O)Nc2cc(-c3ccccc3)nn2CCC#N)c(C)c1C,-88*
Cc1ccc(NC(=O)Cn2c(=O)cc(C(=O)N3CCCC3)c3ccccc32)cc1C,9
Cn1cc(-c2nc(C3CCN(C(=O)c4cccnc4)CC3)cc3c2ncn3C)cn1,-2
COc1ccc(-c2nc(CCNC(=O)c3ccccc3F)cs2)cc1,412
Cc1ncc2c(c1CNC(=O)Cc1ccsc1)CCN(C(=O)/C=C/c1cccc(F)c1F)C2,-5
CC(C(=O)Nc1ncc(Cc2ccccc2F)s1)n1ccnc1 (stereo not drawn),-10
COC(=O)c1ccccc1NS(=O)(=O)c1cc2c3c(c1)CCN3C(=O)CC2,117
COc1cccc(CN2CCCC(c3ccc4c(NCc5cccc(C)n5)n[nH]c4n3)C2)c1 (stereo not drawn),-83*
SMILES,Tg IFNy HTS
Cc1ccc(-c2cc3c(=O)n(Cc4nc(-c5ccccc5C)oc4C)ccn3n2)cc1,9
Cc1noc([C@H]2C[C@@H]3OCC[C@@H]3N(C(=O)c3ccoc3)C2)n1,6
O=C1CCc2cc(S(=O)(=O)N3CCc4ccccc43)cc3c2N1CCC3,1
OC(CNCCNc1ncccc1C(F)(F)F)Cn1ccc2ccccc21 (stereo not drawn),-82*
Cc1cccc(-c2nc(CCNC(=O)c3ccco3)cs2)c1,497
CC(=O)N1CC2(CCN(C(=O)c3cccs3)CC2)CC1C(=O)O (stereo not drawn),4
Cc1nc2c(nc(SCc3nc(-c4cccc(Br)c4)oc3C)n2C)c(=O)[nH]1,0
CN(C)CC1(O)CCN(C(=O)c2cc(=O)n(-c3ccccc3)[nH]2)C1 (stereo not drawn),-28
COc1cc(CNc2c(C)c(C)nc3cc(-c4nccn4C)nn23)cc(OC)c1,32
Cc1cc(NC(=O)CN2CCCC(N(C)S(=O)(=O)Cc3ccccc3)CC2)no1 (stereo not drawn),3
CN1C(=O)C(CCC(=O)O)c2ccccc21 (stereo not drawn),27
CC(C)c1ccc2c(c1)CCC1[C@](C)(CN)CCC[C@]21C (stereo partly drawn),-9
Cc1nc(-c2cccc(F)c2)sc1CCNC(=O)C(=O)Nc1ccc2c(c1)OCO2,-98*
COc1ccc(OC)c(CN(C(=O)c2ccc(C)cc2)C2(C(=O)NCc3ccccc3)CCN(C(C)=O)CC2)c1,-4
COCCN1CCOCC2(CCCN(C(=O)c3cn(C)cn3)C2)C1 (stereo not drawn),2
Cc1nc(N2CCN(c3ccccc3)CC2)nc2c1C(=O)CC(c1ccccc1F)C2 (stereo not drawn),-25
CN(CC(=O)NC(Cc1ccsc1)c1cccnc1)Cc1cccnc1 (stereo not drawn),-12
Cc1cc(C)n2nc(NCc3c(Cl)cccc3Cl)nc2n1,14
COc1ccc(-n2c(=O)c(C(=O)NC3CCCCC3)c(O)c3cccnc32)cc1,36
O=C(c1ccoc1)N1CCC2(CC1)CN(Cc1nccs1)CCO2,66
CN1CCCN(CC2(O)CCNC2)CC1 (stereo not drawn),-94*
Cc1cc(C)n(-c2ncnc3c2nnn3Cc2ccccc2Cl)n1,-56
Cc1oc(-c2ccc(C(=O)N3CCCCCC3)cc2)nc1CN1CCc2ccccc21,-101*
CCOC(=O)c1c(NC(=O)C2CC(=O)OC23CCCCC3)sc2c1CC(C)(C)OC2 (stereo not drawn),-96*
COc1cc2c(cc1-c1nccn1C(C)c1nc(C)cs1)CCC2 (stereo not drawn),6
SMILES,Tg IFNy HTS
CC(C)(C)[S@@](=O)N1Cc2cc(C(=O)NC3CCC3)nc(-c3cccc(Br)c3)c2[C@H]1CCO,48
c1ccc(C2CCCN(Cc3cc4n(n3)CCCNC4)CC2)cc1 (stereo not drawn),-14
Cc1cc(C(=O)N2CCc3ccc(=O)n(CC4CC4)c3CC2)c(C)o1,8
COc1ccccc1OCC(=O)NCCc1sc(-c2ccc(F)cc2)nc1C,6
O=c1c(Nc2ccccc2)c(Nc2ccccc2)c1=O,-82*
CC(=O)Nc1ccccc1,-14
O=C(Cc1ccc(N2CCC(N3CC4CCC3C4)CC2)cc1)NCCc1cccc(F)c1 (stereo not drawn),-12
O=C(NCCNc1ccc(Cl)cc1[N+](=O)[O-])c1cccnc1,-5
Cc1ccc(C(=O)NCCc2csc(-c3ccc(F)cc3)n2)cc1,-65
CC1=C(C(=O)NC2CCN(Cc3ccccc3)CC2)C2(CCCCC2)OC1=O,-15
CC(C)c1ccc2c(c1)CCC1C(C)(C(N)=O)CCCC21C (stereo not drawn),-72*
Cc1c(Nc2nc3nonc3nc2Nc2cccc(Cl)c2)c(=O)n(-c2ccccc2)n1C,-24
CN1CCN(S(=O)(=O)c2ccc(-c3cnc(N)c(C(=O)Nc4cccnc4)n3)cc2)CC1,-71*
Cc1ccc(-c2nc(C(=O)N3CCCC(C)C3)c3n2CCCCC3)cc1 (stereo not drawn),-96*
NC(=O)N/N=C/c1ccc([N+](=O)[O-])o1,-73*!
COc1ccc(N(C)c2ccc3ccc(C(=O)N(C)Cc4ccccn4)cn23)cc1,-1
Cc1cccc(-c2nnc(-c3nc(NCc4ccc(N(C)C)cc4)c4ccccc4n3)o2)c1,6
CCN(CC)C(=O)Oc1ccnc2cc(Cl)ccc12,-40
CCCOCCN1CCN(c2ncc(C)c(N(C)C)n2)CC1,-4
C[C@H](CO)N1C[C@H](C)[C@@H](CN(C)CC2CCCCC2)OCc2cnnn2CCCC1=O,91
COc1ccccc1NC(=O)CCn1cnc(-c2ccccc2)c1-c1nccn1C,5
Cc1ccc2[nH]c3c(c2c1)CCc1nonc1-3,-99*
Cc1ccc(CNc2nc(-c3nnc(-c4ccccc4)o3)nc3ccccc23)o1,-14
Cc1cc(C)n(CC(=O)N2CCC3(CN(C)C(=O)O3)C2)c(=O)n1 (stereo not drawn),60

# Compound activity: PubChem, Broad Institute
